In PubChem BioAssay (Tox21):
Results filed as inconclusive are left out. Calls of active or inactive are those of the source. Unless noted, calls come from the whole dose curve; as a rule, active = well fitted curve in the direction sought with a large enough effect in the repeat runs; inconclusive = weak or mixed curves; inactive = no such curve, though single readings can be large; an effect the other way counts as inactive or inconclusive.

Legend:
[1] = qHTS assay for small molecule agonists of the p53 signaling pathway (AID 651631; calls by dose curve; note: nearly all actives have a fitted effect of over 15% in size)
Summary of the method: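 HCT-116 cells carrying a stable p53 response element–beta-lactamase reporter were plated, rested 5 h at 37 °C, then exposed to compound in DMSO for 16 h at 37 °C; reporter activity was read as FRET substrate fluorescence after 2 h at room temperature.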

[2] = qHTS assay for small molecules that induce genotoxicity in human embryonic kidney cells expressing luciferase-tagged ATAD5 (AID 651632); note: nearly all actives have a fitted effect of over 15% in size
Summary of the method: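 HEK293T cells carrying a luciferase reporter tagged to ATAD5 were exposed to compound or DMSO vehicle for 16 hr at 37C, 5% CO2. Amplite was added, and after 30 min at room temperature luciferase activity was read as a marker of ATAD5 induction.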

[3] = qHTS assay for small molecule agonists of the p53 signaling pathway - cell viability (AID 651633; calls by dose curve; note: nearly all actives have a fitted effect of over 30% in size)
Summary of the method: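 Viability counter-read: CellTiter-Glo luminescence (30 min, room temperature) in the same p53RE-bla plates. These plates had been exposed to compounds for 16 h at 37 C.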

[4] = qHTS assay for small molecules that induce genotoxicity in human embryonic kidney cells expressing luciferase-tagged ATAD5 - cell viability (AID 651634; calls by dose curve; note: nearly all actives have a fitted effect of over 25% in size)
Summary of the method: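 HEK293T cells expressing luciferase-tagged ATAD5 were exposed to compound or DMSO for 15.5 hr at 37C, 5% CO2. Viability was then read as live-cell protease activity by CellTiter-Fluor fluorescence after 30 min at 37C.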

[5] = qHTS assay for small molecule disruptors of the mitochondrial membrane potential - cell viability (AID 720634; calls by dose curve;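 note: human HepG2 liver cancer cells; nearly all actives have a fitted effect of over 20% in size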)
Summary of the method: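 HepG2 cells seeded overnight at 37 C, then exposed to compound or DMSO for 1 hr at 37 C, 5% CO2. m-MPI dye added, then CellTiter-Glo for 30 min at room temperature; viability read as ATP luminescence.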

[6] = qHTS assay to test for compound auto fluorescence at 590 nm (red) in HepG2 cells (AID 720674)
Summary of the method: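 Red autofluorescence (Ex/Em 540/590 nm, Rose Bengal sodium equivalents) was measured in HepG2 cells, 2,000 per well in MEM plus 10% FBS, plated overnight at 37 C. Readings were taken 1 hr after adding 23 nL compound or DMSO, at 37 C and 5% CO2.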

[7] = qHTS assay to test for compound auto fluorescence at 535 nm (green) in HepG2 cells (AID 720675)
[8] = qHTS assay to test for compound auto fluorescence at 460 nm (blue) in HEK293 cells (AID 720678)
Summary of the method: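 Blue-channel (Ex/Em 405/460 nm) intensity measured in HEK293 cultures after overnight compound exposure at 37C; signal expressed relative to triamterene. Cells plated 2,000 per well in 10% dialyzed FBS medium and allowed 4-5 hr to attach.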

[9] = qHTS assay to test for compound auto fluorescence at 590 nm (red) in HEK293 cells (AID 720679)
Summary of the method: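 Red-channel autofluorescence (Ex/Em 540/590 nm; Rose Bengal sodium reference) was measured after overnight 37C, 5% CO2 exposure of attached HEK293 cells, 2,000 per well in medium with 10% dialyzed FBS.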

[10] = qHTS assay to test for compound auto fluorescence at 535 nm (green) in HEK293 cells (AID 720680)
[11] = qHTS assay to test for compound auto fluorescence at 460 nm (blue) in HEK293 cell free culture (AID 720681)
Summary of the method: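 Blue fluorescence (Ex 405/Em 460 nm, triamterene-equivalent) was read immediately after pin transfer of compound or DMSO into medium (DMEM, 10% FBS) without cells.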

[12] = qHTS assay to test for compound auto fluorescence at 535 nm (green) in HEK293 cell free culture (AID 720682)
Summary of the method: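 Read-out: 485/535 nm fluorescence intensity, calibrated against fluorescein. Medium only (DMEM + 10% FBS, no cells); test compound or DMSO vehicle added by pintool before plate reading.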

[13] = qHTS assay to test for compound auto fluorescence at 590 nm (red) in HEK293 cell free culture (AID 720683)
Summary of the method: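 Red-channel autofluorescence of compounds in culture medium (DMEM, 10% FBS), no cells, measured at 540/590 nm. Rose Bengal sodium is the reference fluorophore for equivalence.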

[14] = qHTS assay to test for compound auto fluorescence at 590 nm (red) in HepG2 cell free culture (AID 720684)
Summary of the method: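 Steps: dispense MEM/10% FBS medium, no cells; pin compound or DMSO vehicle; read red channel, Ex/Em 540/590 nm. Output given as Rose Bengal sodium equivalents.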

[15] = qHTS assay to test for compound auto fluorescence at 460 nm (blue) in HepG2 cell free culture (AID 720685)
Summary of the method: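 Compound (23 nL) or DMSO pinned into cell-free MEM with 10% FBS; blue fluorescence read at 405/460 nm excitation/emission, expressed as auto-fluorescence equivalency to triamterene.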

[16] = qHTS assay to test for compound auto fluorescence at 535 nm (green) in HepG2 cell free culture (AID 720686)
[17] = qHTS assay to test for compound auto fluorescence at 460 nm (blue) in HepG2 cells (AID 720687)
Summary of the method: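 Blue-channel autofluorescence (Ex/Em 405/460 nm, triamterene-equivalent) was measured after 1 hr compound exposure at 37 C, 5% CO2. Cells were HepG2, plated overnight at 37 C in MEM plus 10% FBS.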

[18] = biological target: Glucocorticoid receptor (Homo sapiens) (UniProt P04150); assay: qHTS assay to identify small molecule agonists of the glucocorticoid receptor (GR) signaling pathway (AID 720691; active = well fitted activation curve with a large enough effect in the signal ratio in the repeat runs, not every such curve was filed as active; the % refers to the signal ratio); details: GR-bla HeLa, beta-lactamase reporter ratio, 18 h; activation: at 62.4 µM (top of the series)
Sequence of Glucocorticoid receptor (Homo sapiens) (P04150 whole entry, looked up): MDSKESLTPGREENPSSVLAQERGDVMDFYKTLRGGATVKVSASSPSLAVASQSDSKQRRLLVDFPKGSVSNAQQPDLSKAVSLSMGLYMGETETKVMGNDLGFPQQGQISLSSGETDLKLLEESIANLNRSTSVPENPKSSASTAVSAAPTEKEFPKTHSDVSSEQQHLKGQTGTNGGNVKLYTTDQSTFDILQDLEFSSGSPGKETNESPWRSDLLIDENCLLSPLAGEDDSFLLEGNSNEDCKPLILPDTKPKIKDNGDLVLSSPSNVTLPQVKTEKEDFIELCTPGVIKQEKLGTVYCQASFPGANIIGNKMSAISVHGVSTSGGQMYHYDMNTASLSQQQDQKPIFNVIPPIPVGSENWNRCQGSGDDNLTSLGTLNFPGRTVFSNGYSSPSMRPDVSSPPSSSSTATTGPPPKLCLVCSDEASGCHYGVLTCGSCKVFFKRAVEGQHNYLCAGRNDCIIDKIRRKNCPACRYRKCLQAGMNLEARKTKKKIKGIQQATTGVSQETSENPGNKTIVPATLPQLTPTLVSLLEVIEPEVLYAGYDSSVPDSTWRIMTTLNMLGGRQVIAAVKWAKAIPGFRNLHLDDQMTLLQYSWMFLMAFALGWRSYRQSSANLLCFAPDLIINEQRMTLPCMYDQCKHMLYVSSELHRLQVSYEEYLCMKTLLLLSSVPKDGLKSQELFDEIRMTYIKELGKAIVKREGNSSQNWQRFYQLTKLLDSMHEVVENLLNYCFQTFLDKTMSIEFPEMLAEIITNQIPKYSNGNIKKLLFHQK
Summary of the method: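 GR-bla HeLa cells (beta-lactamase reporter under glucocorticoid response element) were plated 4 h at 37 C/5% CO2, given compounds in DMSO, and incubated 18 h at 37 C. LiveBLAzer B/G FRET substrate was added for 2 h at room temperature, then fluorescence intensity read.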

[19] = biological target: Glucocorticoid receptor (Homo sapiens) (UniProt P04150); assay: qHTS assay to identify small molecule antagonists of the glucocorticoid receptor (GR) signaling pathway (AID 720692; active = well fitted inhibition curve with a large enough effect in the signal ratio in the repeat runs, not every such curve was filed as active; the % refers to the signal ratio)
Summary of the method: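 GR-bla HeLa cells (beta-lactamase reporter under glucocorticoid response element) were pre-plated 4 h at 37 C, treated with compounds plus 5 nM dexamethasone (final) for 18 h, then read by LiveBLAzer B/G FRET fluorescence after 2 h.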

Measured: Potency

Cc1ncc(C[n+]2csc(CCOP(=O)(O)OP(=O)(O)O)c2C)c(N)n1
inactive: all assays above

CC(C)(C)C(=O)OCOC(=O)[C@@H]1N2C(=O)[C@@H](N=CN3CCCCCC3)[C@H]2SC1(C)C
not listed: [13] | [18] | [19]
inactive: all other assays above

Cn1nnnc1SCC1=C(C(=O)O)N2C(=O)[C@@H](NC(=O)[C@H](OC=O)c3ccccc3)[C@H]2SC1
not listed: [10] | [18] | [19]
inactive: all other assays above

O=C(Cc1cccs1)N[C@@H]1C(=O)N2C(C(=O)[O-])=C(C[n+]3ccccc3)CS[C@H]12
not listed: [10]
inactive: all other assays above

CNC[C@@H]1CC[C@@H](N)[C@@H](O[C@H]2[C@H](O)[C@@H](O[C@H]3OC[C@](C)(O)[C@H](NC)[C@H]3O)[C@H](N)C[C@@H]2N)O1
not listed: [15] | [18] | [19]
inactive: all other assays above

C#CCOc1ccc2c(C)cc(=O)oc2c1
inactive: all assays above

O=C(O[C@H]1CN2CCC1CC2)N1CCc2ccccc2[C@@H]1c1ccccc1
not listed: [7]
inactive: all other assays above

C[C@@](Cc1ccc(O)c(O)c1)(NN)C(=O)O
not listed: [11] | [18]
inactive: all other assays above

CO[C@@H]1[C@@H](O[C@@H]2O[C@H](C)[C@@H](O[C@H]3C[C@@](C)(O)[C@@H](O)[C@H](C)O3)[C@H](N(C)C)[C@H]2O)[C@@H](CC=O)C[C@@H](C)[C@@H](O[C@@H]2CC[C@H](N(C)C)[C@@H](C)O2)/C=C/C=C/C[C@@H](C)OC(=O)C[C@H]1O
not listed: [10] | [18]
inactive: all other assays above

COc1cc(C[C@@H]2NCCc3cc(O)c(O)cc32)cc(OC)c1OC
not listed: [10]
inactive: all other assays above

CC(=O)[C@@]1(O)CC[C@H]2[C@@H]3C=C(Cl)C4=CC(=O)[C@@H]5C[C@@H]5[C@]4(C)[C@H]3CC[C@@]21C
not listed: [14] | [19]
inactive: all other assays above

CC(=O)N(CC(C)C(=O)O)c1c(I)cc(I)c(N)c1I (stereo not given)
not listed: [18]
inactive: all other assays above

CN[C@@H]1CCc2[nH]c3ccc(C(N)=O)cc3c2C1
not listed: [18]
inactive: all other assays above

C[C@]12CC[C@@H]3c4ccc(OS(=O)(=O)O)cc4CC[C@H]3[C@@H]1CCC2=O
not listed: [11]
inactive: all other assays above
